Assay outcomes from PubChem.
Pf growth 48h = P. falciparum growth inhibition at 48 hours (one generation) | P. falciparum luciferase growth in erythrocytes, 48 h | Potency, µM (series often up to 28.7 µM), inactives show top-dose activity change, negative = inhibition, hits mostly inhibitors | hit rate 5.9% among 310,000 | AID 504832
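Here the parasites carry a stable luciferase gene and grow inside erythrocytes in Albumax-based RPMI medium with compound for one erythrocytic cycle. Activity is scored as loss of luminescent signal.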
HCV inh = inhibitors of hepatitis C virus infection | Potency, µM (highest dose often 41.8 µM), for inactives: at the highest dose activity change, negative = inhibition, actives largely listed as inhibitors | hit rate 3.4% among 340,000 | Huh7.5.1 HCVcc-Cre infection, luciferase reporter, 44 h
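HCVcc-Cre virus at an moi near 0.5 was added right after compound to cells cultured 4 h from seeding (1,000 cells/well). Luciferase activity was determined 44 h later, 15 min after substrate addition at RT.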
AmpC detergent = blocks E. coli AmpC beta-lactamase in detergent assay. hit rate 0.041% among 370,000. P00811. AID 485294. Potency, µM (highest dose often 114 µM), for inactives: at the top dose activity change, negative = inhibition, hits mostly inhibitors. AmpC hydrolysis of nitrocefin, absorbance 480 nm, 0.01% Triton;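 further: 0% = no-compound wells and -100% = no-enzyme wells; nearly all actives have a fitted effect of over 25% in size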
Target sequence (P00811 whole entry, looked up): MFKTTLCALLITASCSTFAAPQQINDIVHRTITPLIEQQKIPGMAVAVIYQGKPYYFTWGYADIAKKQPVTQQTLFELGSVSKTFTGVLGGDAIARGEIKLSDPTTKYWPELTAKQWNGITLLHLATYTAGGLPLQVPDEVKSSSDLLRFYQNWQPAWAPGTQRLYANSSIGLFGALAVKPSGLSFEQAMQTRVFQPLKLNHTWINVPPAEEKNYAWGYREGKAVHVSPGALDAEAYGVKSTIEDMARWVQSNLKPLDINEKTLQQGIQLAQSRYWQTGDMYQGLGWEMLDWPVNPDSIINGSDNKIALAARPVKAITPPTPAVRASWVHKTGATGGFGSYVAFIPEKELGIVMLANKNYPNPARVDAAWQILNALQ
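20 mM phosphate pH 7.0 + 0.01% (detergent screen) or 0.0001% Triton X-100; 5.3 nM AmpC reagent; cpd preinc 15 min RT; nitrocefin (800 uM stock) to start; A480 q20 s × 4 min; Activity was normalised to no-enzyme and no-compound control wells.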
Pf growth 96h = inhibits malaria parasite growth, 96 h | Potency, µM (doses to about 28.7 µM), for inactives: at the highest dose activity change, negative = inhibition, hits mostly inhibitors | P. falciparum luciferase reporter growth, 96 h | hit rate 6.9% among 320,000 | AID 504834
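Two-generation exposure (96 h) targets delayed-death phenotype. Reporter parasites carrying integrated firefly luciferase, in red cells at 2% hematocrit and 0.05% parasitemia final, kept at 37 C, 5% CO2; luminescence loss indicates inhibition.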
AmpC no deterg = AmpC beta-lactamase inhibition without detergent; P00811; AmpC nitrocefin hydrolysis, absorbance 480 nm, 0.0001% Triton; Potency, µM (titrated, usually from 57.1 µM), for the others: at the highest dose activity change, negative = inhibition, actives largely listed as inhibitors; hit rate 0.52% among 330,000; AID 485341;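 further: plate controls were no compound for no effect and no enzyme for full effect; nearly all actives have a fitted effect of over 20% in size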
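AmpC (5.3 nM in the dispensed reagent) in 20 mM phosphate pH 7.0 with 0.01% (detergent screen) or 0.0001% Triton X-100 was preincubated with compounds for 15 min at room temperature. Nitrocefin was then added from an 800 uM solution, and hydrolysis was followed at 480 nm.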
AMA1-RON2 inh = inhibitors of Plasmodium falciparum AMA1-RON2 interaction. AlphaScreen AMA1-biotinylated RON2 peptide binding. Potency, µM (top dose mostly 58.2 µM), for the others: at the top dose activity change, negative = inhibition, most hits filed as inhibitors. hit rate 0.2% among 360,000. AID 720542;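 further: 0% = vehicle wells and -100% = peptide control; nearly all actives have a fitted effect of over 45% in size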
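AMA1 (3D7) with his tag at 25 nM final met compounds first, then biotinylated RON2 peptide at 25 nM; detection used donor plus acceptor beads, 10 µg/mL apiece, read by AlphaScreen after 30 min at room temperature.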
* marks the source's active call; other numbers are inactive results; i = inactive; ? = inconclusive; . = no result given; [ ] = dose if it differs, or a comment. Sampled rows, rich in hits. Any-hit rate of the full collection: about 11%. The call rests on the fitted dose curve; in most records, active means well fitted curve in the direction sought with a large enough effect; inconclusive means small, poorly fitted or top-dose-only effect, or another doubt; inactive means no such curve, though single readings can be large; an effect the other way counts as inactive or inconclusive. Unless noted, on the % scale 0 is the no-effect control and ±100 the full control effect; potency means the concentration at half of the fitted maximal effect.

SMILES	Pf growth 48h	HCV inh	AmpC detergent	Pf growth 96h	AmpC no deterg	AMA1-RON2 inh
Cc1ccc(C(=O)Nc2nnc(S(=O)(=O)N3c4ccccc4CC3C)s2)cc1 (centres undefined)	.	.	16%	.	.	.
Cc1c(NC(=O)c2ccc(-c3ccc([N+](=O)[O-])cc3Cl)o2)c(=O)n(-c2ccccc2)n1C	20%	-17%	-5%	9.3µM*	-19%	11%
COc1ccc(Br)cc1CNC(=O)C1CCCN(S(=O)(=O)N2CC(C)CC(C)C2)C1 (centres undefined)	-26%	?	-9%	?	-1%	-12%
COc1cc(C(CCN2CCCCC2)c2c(OC)cc(OC)c3c(C)cc(=O)oc23)cc(OC)c1OC (centres undefined)	8.3µM*	?	-2%	9.3µM*	68%	0%
CN(C)c1ccc(C=C(c2nnnn2-c2ccccc2)c2nnnn2-c2ccccc2)cc1	9.3µM*	-9%	-18%	i	-8%	-17%
O=[N+]([O-])c1cccc(-c2nn(-c3ccccc3)cc2CO)c1	15%	-21%	4%	0.47µM*	0%	-3%
CCCCCc1ccc(-c2cn(CC3CCCCC3)nn2)cc1	79%	4%	8%	12µM*	-22%	4%
CCOC(=O)c1c(NC(=O)c2ccco2)n(C2CCCCC2)c2nc3ccccc3nc12	?	?	?	10µM*	105%	6%
Cc1ccc(NC(=O)C(=O)NCc2ccc(Cl)cc2)cc1	.	.	9%	.	.	.
CC(C)N(Cc1nccn1C)C(=O)CC1C(=O)NCCN1Cc1ccc(F)cc1 (centres undefined)	16%	12%	-6%	13µM*	-4%	41%
CCNc1nc(NC(C)(C)C)nc(N2CCCCC2)n1	?	?	-12%	33%	-41%	-3%
Cc1cccc(Cn2c(CN3CCCC(C)C3)nc3c2c(=O)n(C)c(=O)n3C)c1 (centres undefined)	.	.	-1%	.	.	.
Cc1c(C(=O)O)c(-c2ccccc2)nn1-c1ccccc1	1%	2%	3%	2.9µM*	-12%	1%
Cc1ccc(-c2noc(-c3nnn(-c4ccc(Br)cc4F)c3C)n2)cc1	.	.	4%	.	.	.
O=C(CN1C(=O)COc2ccc(S(=O)(=O)NC3CCCC3)cc21)NCc1ccc(Cl)cc1	.	.	15%	.	.	.
CN(/N=C\c1ccc(O)c(O)c1)c1nc(-c2ccccc2)cc(-c2ccccc2)n1	10µM*	11µM*	-13%	?	-16%	2%[2.32 µM]
COc1ccc2[nH]c(=O)c(C(c3nnnn3C(C)(C)C)N(Cc3ccco3)CC3CCCO3)cc2c1 (centres undefined)	9.3µM*	13%	4%	5.9µM*	-6%	3%
COC(=O)c1ccc(NC(=O)c2cccc(N3C(=O)C4C5C=CC(C6CC56)C4C3=O)c2)cc1 (centres undefined)	20%	5µM*	6%	?	42%	-6%
CCC1=C(OC(=O)N(CC)CC)N2C(=O)OC(=NCCc3c[nH]c4ccccc34)[C@]2(Cc2ccccc2)[C@H]2C1=CC[C@H]1C(=O)N(c3ccccc3)C(=O)[C@H]12	13µM*	-27%	-1%	?	-22%	13%
CCN(CC)S(=O)(=O)c1ccc2c(c1)N(CC(=O)N1CCN(c3cccc(C)c3)C(C)C1)C(=O)CO2 (centres undefined)	.	.	-1%	.	.	.
COc1cc2c(cc1OC)C(COc1ccccc1OC)N(C(=O)C(C)(C)C)CC2 (centres undefined)	12µM*	?	-9%	-2%	36%	0%
